Experimental data: paper PMC12820563, “FoxP3 forms a head-to-head dimer in vivo and stabilizes its multimerization on adjacent microsatellites”
The full ranking holds about 16,000 sequences; the median of “rpm ratio (pull-down/input)” is about 0.5, and the highest 2% start at about 5.5. Shown is part of a subset that was picked to be rich in the highest values.

Target: T1, MBP-FoxP3dN (Mus musculus, UniProt Q99JB6 188-423)
T1 sequence: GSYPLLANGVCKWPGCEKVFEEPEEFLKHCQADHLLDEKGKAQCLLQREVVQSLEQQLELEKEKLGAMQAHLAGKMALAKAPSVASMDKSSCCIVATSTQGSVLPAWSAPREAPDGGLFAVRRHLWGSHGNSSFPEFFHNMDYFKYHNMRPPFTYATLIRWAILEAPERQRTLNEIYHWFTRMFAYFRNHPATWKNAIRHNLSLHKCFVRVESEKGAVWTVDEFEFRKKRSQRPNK
Assay: PD-seq (MBP pull-down with sequencing); 20 mM Tris-HCl pH 7.5, 100 mM NaCl, 1.5 mM MgCl2, 0.4 uM protein, 0.1 uM dsDNA library, 30 min, room temperature, amylose pull-down; high values mean tight binding
Details: protein: recombinant; tags: His6-MBP; chain copies: 2; dsDNA, one strand shown
How it was run: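 Mouse FoxP3 or FoxP1 fragment lacking the N-terminus, His6-MBP-tagged and expressed in E. coli, was incubated at 0.4 µM with 0.1 µM Klenow-filled degenerate double-stranded DNA library for 30 min at room temperature in Tris pH 7.5 buffer with NaCl and MgCl2. Complexes captured on amylose resin were washed three times and their DNA sequenced on Illumina. Binding is reads-per-million enrichment of pull-down over input, replicates pooled.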

Row | Sequence | binding signal
1 | GATGATTGTTCTCCCAGCTGATGAATTTCTTGCGTCGAGTAAACAAATTTTCCTAATCTTTCTGTTCAAGCGCCATCTAC | 0.535 RPM ratio (pull-down/input)
2 | GATGATTGTTCTCCCAGCTGATGAATTTTGTTATTCGAGTAAACAAATTTTCCTAATCTTTCTGTTCAAGCGCCATCTAC | 7.33 RPM ratio (pull-down/input)
3 | GATGATTGTTCTCCCAGCTGATGAATTAGGATGTTCGAGTAAACAAATTTTCCTAATCTTTCTGTTCAAGCGCCATCTAC | 0.82 RPM ratio (pull-down/input)
4 | GATGATTGTTCTCCCAGCTGATGAATTTGCATTGTCGAGTAAACAAATTTTCCTAATCTTTCTGTTCAAGCGCCATCTAC | 5.29 RPM ratio (pull-down/input)
5 | GATGATTGTTCTCCCAGCTGATGAATTACTCCACTCGAGTAAACAAATTTTCCTAATCTTTCTGTTCAAGCGCCATCTAC | 0.339 RPM ratio (pull-down/input)
6 | GATGATTGTTCTCCCAGCTGATGAATTTGGCCATTCGAGTAAACAAATTTTCCTAATCTTTCTGTTCAAGCGCCATCTAC | 4.06 RPM ratio (pull-down/input)
7 | GATGATTGTTCTCCCAGCTGATGAATTCTGTTGTTCGAGTAAACAAATTTTCCTAATCTTTCTGTTCAAGCGCCATCTAC | 7.51 RPM ratio (pull-down/input)
8 | GATGATTGTTCTCCCAGCTGATGAATTACACAACTCGAGTAAACAAATTTTCCTAATCTTTCTGTTCAAGCGCCATCTAC | 0.854 RPM ratio (pull-down/input)
9 | GATGATTGTTCTCCCAGCTGATGAATTTGTATGCTCGAGTAAACAAATTTTCCTAATCTTTCTGTTCAAGCGCCATCTAC | 6.51 RPM ratio (pull-down/input)
10 | GATGATTGTTCTCCCAGCTGATGAATTTGATGTATCGAGTAAACAAATTTTCCTAATCTTTCTGTTCAAGCGCCATCTAC | 4.63 RPM ratio (pull-down/input)
11 | GATGATTGTTCTCCCAGCTGATGAATTATATTTGTCGAGTAAACAAATTTTCCTAATCTTTCTGTTCAAGCGCCATCTAC | 5.66 RPM ratio (pull-down/input)
12 | GATGATTGTTCTCCCAGCTGATGAATTTGTTGTGTCGAGTAAACAAATTTTCCTAATCTTTCTGTTCAAGCGCCATCTAC | 8.35 RPM ratio (pull-down/input)
13 | GATGATTGTTCTCCCAGCTGATGAATTCCCCATGTCGAGTAAACAAATTTTCCTAATCTTTCTGTTCAAGCGCCATCTAC | 0.259 RPM ratio (pull-down/input)
14 | GATGATTGTTCTCCCAGCTGATGAATTTGTATTCTCGAGTAAACAAATTTTCCTAATCTTTCTGTTCAAGCGCCATCTAC | 5.9 RPM ratio (pull-down/input)
15 | GATGATTGTTCTCCCAGCTGATGAATTCCCTGTTTCGAGTAAACAAATTTTCCTAATCTTTCTGTTCAAGCGCCATCTAC | 0.346 RPM ratio (pull-down/input)
16 | GATGATTGTTCTCCCAGCTGATGAATTGGGTCATTCGAGTAAACAAATTTTCCTAATCTTTCTGTTCAAGCGCCATCTAC | 0.64 RPM ratio (pull-down/input)
17 | GATGATTGTTCTCCCAGCTGATGAATTATTTTGCTCGAGTAAACAAATTTTCCTAATCTTTCTGTTCAAGCGCCATCTAC | 0.946 RPM ratio (pull-down/input)
18 | GATGATTGTTCTCCCAGCTGATGAATTCAGCAACTCGAGTAAACAAATTTTCCTAATCTTTCTGTTCAAGCGCCATCTAC | 4.78 RPM ratio (pull-down/input)
19 | GATGATTGTTCTCCCAGCTGATGAATTACTTAACTCGAGTAAACAAATTTTCCTAATCTTTCTGTTCAAGCGCCATCTAC | 0.277 RPM ratio (pull-down/input)
20 | GATGATTGTTCTCCCAGCTGATGAATTGCAGTGCTCGAGTAAACAAATTTTCCTAATCTTTCTGTTCAAGCGCCATCTAC | 0.811 RPM ratio (pull-down/input)

Row | Sequence | binding signal
21 | GATGATTGTTCTCCCAGCTGATGAATTGCTGCTCTCGAGTAAACAAATTTTCCTAATCTTTCTGTTCAAGCGCCATCTAC | 0.662 RPM ratio (pull-down/input)
22 | GATGATTGTTCTCCCAGCTGATGAATTGTGTGCATCGAGTAAACAAATTTTCCTAATCTTTCTGTTCAAGCGCCATCTAC | 2.8 RPM ratio (pull-down/input)
23 | GATGATTGTTCTCCCAGCTGATGAATTGTCTTGCTCGAGTAAACAAATTTTCCTAATCTTTCTGTTCAAGCGCCATCTAC | 0.461 RPM ratio (pull-down/input)
24 | GATGATTGTTCTCCCAGCTGATGAATTATTTCTGTCGAGTAAACAAATTTTCCTAATCTTTCTGTTCAAGCGCCATCTAC | 0.335 RPM ratio (pull-down/input)
25 | GATGATTGTTCTCCCAGCTGATGAATTGAATGACTCGAGTAAACAAATTTTCCTAATCTTTCTGTTCAAGCGCCATCTAC | 0.545 RPM ratio (pull-down/input)
26 | GATGATTGTTCTCCCAGCTGATGAATTGCTTTCATCGAGTAAACAAATTTTCCTAATCTTTCTGTTCAAGCGCCATCTAC | 1.04 RPM ratio (pull-down/input)
27 | GATGATTGTTCTCCCAGCTGATGAATTCTGTGTTTCGAGTAAACAAATTTTCCTAATCTTTCTGTTCAAGCGCCATCTAC | 3.31 RPM ratio (pull-down/input)
28 | GATGATTGTTCTCCCAGCTGATGAATTTCACGGCTCGAGTAAACAAATTTTCCTAATCTTTCTGTTCAAGCGCCATCTAC | 0.24 RPM ratio (pull-down/input)
29 | GATGATTGTTCTCCCAGCTGATGAATTGTTGCATTCGAGTAAACAAATTTTCCTAATCTTTCTGTTCAAGCGCCATCTAC | 7.63 RPM ratio (pull-down/input)
30 | GATGATTGTTCTCCCAGCTGATGAATTCTCTGCATCGAGTAAACAAATTTTCCTAATCTTTCTGTTCAAGCGCCATCTAC | 0.793 RPM ratio (pull-down/input)
31 | GATGATTGTTCTCCCAGCTGATGAATTCCCTCATTCGAGTAAACAAATTTTCCTAATCTTTCTGTTCAAGCGCCATCTAC | 0.325 RPM ratio (pull-down/input)
32 | GATGATTGTTCTCCCAGCTGATGAATTTTCGCACTCGAGTAAACAAATTTTCCTAATCTTTCTGTTCAAGCGCCATCTAC | 0.504 RPM ratio (pull-down/input)
33 | GATGATTGTTCTCCCAGCTGATGAATTGTTGAATTCGAGTAAACAAATTTTCCTAATCTTTCTGTTCAAGCGCCATCTAC | 1 RPM ratio (pull-down/input)
34 | GATGATTGTTCTCCCAGCTGATGAATTCCGCAGATCGAGTAAACAAATTTTCCTAATCTTTCTGTTCAAGCGCCATCTAC | 0.352 RPM ratio (pull-down/input)
35 | GATGATTGTTCTCCCAGCTGATGAATTGGTTTATTCGAGTAAACAAATTTTCCTAATCTTTCTGTTCAAGCGCCATCTAC | 4.04 RPM ratio (pull-down/input)
36 | GATGATTGTTCTCCCAGCTGATGAATTGCAGCATTCGAGTAAACAAATTTTCCTAATCTTTCTGTTCAAGCGCCATCTAC | 5.93 RPM ratio (pull-down/input)
37 | GATGATTGTTCTCCCAGCTGATGAATTTGTTATCTCGAGTAAACAAATTTTCCTAATCTTTCTGTTCAAGCGCCATCTAC | 7.03 RPM ratio (pull-down/input)
38 | GATGATTGTTCTCCCAGCTGATGAATTCCTGAATTCGAGTAAACAAATTTTCCTAATCTTTCTGTTCAAGCGCCATCTAC | 0.481 RPM ratio (pull-down/input)
39 | GATGATTGTTCTCCCAGCTGATGAATTCCTATCGTCGAGTAAACAAATTTTCCTAATCTTTCTGTTCAAGCGCCATCTAC | 0.382 RPM ratio (pull-down/input)
40 | GATGATTGTTCTCCCAGCTGATGAATTTGCCCTCTCGAGTAAACAAATTTTCCTAATCTTTCTGTTCAAGCGCCATCTAC | 0.526 RPM ratio (pull-down/input)
